Experimental data taken from PubChem BioAssay (NCI).
About 83,000 compounds went through this panel and 20% of them were active in at least one assay; those are over-represented in the sample as a whole.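 Step 1: grow cells in 96-well plates. Step 2: add test compound at a single concentration. Step 3: incubate 48 h. Step 4: record percent growth.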 Activity calls are given as the source filed them. Rule for the calls: active = growth percent below 10; inactive = the rest.

Legend:
Experiment in all cases: NCI-60 one-dose screen, 48 h (100 = growth as untreated, 0 = no growth, -100 = all killed)
[1] = system: EKVX NSCLC; conditions: 10 µM unless noted
[2] = system: SN12C renal; conditions: 10 µM unless noted
[3] = system: UO-31 renal; conditions: 10 µM unless noted
[4] = system: ACHN renal; conditions: 10 µM unless noted
[5] = system: CAKI-1 renal; conditions: 10 µM unless noted
[6] = system: HL-60(TB) leukemia; conditions: 10 µM unless noted
[7] = system: CCRF-CEM leukemia; conditions: 10 µM unless noted
[8] = system: MOLT-4 leukemia; conditions: 10 µM unless noted
[9] = system: SR leukemia; conditions: 10 µM unless noted
[10] = system: OVCAR-8 ovarian; conditions: 10 µM unless noted
[11] = system: OVCAR-5 ovarian; conditions: 10 µM unless noted
[12] = system: OVCAR-4 ovarian; conditions: 10 µM unless noted
[13] = system: SK-OV-3 ovarian; conditions: 10 µM unless noted
[14] = system: IGROV1 ovarian; conditions: 10 µM unless noted
[15] = system: OVCAR-3 ovarian; conditions: 10 µM unless noted
[16] = system: HS 578T breast; conditions: 10 µM unless noted
[17] = system: A498 renal; conditions: 10 µM
[18] = system: RPMI-8226 leukemia; conditions: 10 µM unless noted
[19] = system: TK-10 renal; conditions: 10 µM unless noted

Measured: growth

C=C1C(=O)O[C@H]2[C@H]1CC/C(COC(=O)C(=O)c1cn(Cc3ccccc3)c3ccccc13)=C\CC[C@@]1(C)O[C@@H]21
inactive: [13] 86.9%
active: [1] -40.7% | [2] -70.3% | [3] -91.3% | [4] -61.5% | [5] -34.6% | [6] -26.6% | [7] -30.6% | [8] -17.3% | [9] 4.96% | [10] -2.2% | [11] -32.6% | [12] 7.79% | [14] -85.5% | [15] -82.7% | [16] 5.95%

CCCCOc1ccc(C(N)Cc2ccccc2)cc1 (centres undefined)
inactive: [1] 91.8% | [2] 95.4% | [3] 74.6% | [4] 90.5% | [5] 84.1% | [17] 65% | [6] 84.7% | [7] 98.5% | [8] 85.5% | [18] 80.5% | [10] 97.6% | [11] 95.9% | [12] 107% | [13] 114% | [14] 88.2% | [15] 102% | [16] 91%

C=CC[n+]1ccc(-c2cc[n+](CC=C)cc2)cc1
inactive: [2] 103% | [3] 95% | [19] 126% | [4] 103% | [5] 94.2% | [17] 100% | [6] 93.3% | [7] 84.7% | [8] 88.8% | [9] 93.9% | [18] 79.9% | [10] 61.3% | [11] 126% | [12] 37.6% | [13] 108% | [14] 13.6% | [15] 40.7% | [16] 116%

C[C@]12CCc3nc(Nc4ccccc4F)sc3C1=CC[C@@H]1[C@@H]2CC[C@]2(C)C(=O)CC[C@@H]12
active: [4] 9.9%
inactive: [1] 94.4% | [2] 69.5% | [3] 64.8% | [19] 35.7% | [5] 65.4% | [17] 90.6% | [7] 26.6% | [8] 14.2% | [18] 15% | [10] 70.8% | [11] 76.5% | [12] 73.9% | [13] 72.6% | [14] 61.8% | [15] 29.2% | [16] 67.8%

Cc1c(NS(=O)(=O)c2ccccc2)ccc([N+](=O)[O-])c1Cl
inactive: [1] 65.3% | [2] 58.6% | [3] 45.1% | [19] 77% | [4] 69.7% | [5] 47.8% | [17] 59.3% | [7] 64.3% | [8] 73.6% | [9] 73.8% | [18] 42.4% | [10] 74.6% | [11] 89.1% | [12] 47.3% | [13] 71.3% | [14] 72.5% | [15] 42.2% | [16] 64.4%

CCOC(=O)[C@@H](C)C[C@H](Cc1ccccc1)NC(=O)c1csc([C@@H](C[C@H](C(C)C)N(C)C(=O)[C@@H](NC(=O)[C@H]2C[C@H](O)CCN2C)C(C)C)OC(C)=O)n1
inactive: [1] 47.6% | [2] 20.6% | [3] 36.1% | [19] 38.4% | [4] 19.7% | [5] 30.9% | [8] 11.9% | [10] 14.8% | [11] 41.8% | [12] 35.2% | [14] 20.3% | [16] 19.4%
active: [6] -27.1% | [7] 4.67% | [9] 5.63% | [18] 5.82% | [13] 7.61% | [15] 5.22%

O=C(Nc1ccc(Cl)cc1)Nc1nccs1
active: [17] 8.26% | [6] -18.6% | [7] 6.31% | [18] 5.61%
inactive: [2] 50.4% | [3] 40.3% | [4] 54.4% | [5] 22.6% | [8] 20.6% | [9] 27.3% | [10] 24.9% | [11] 67.4% | [12] 81.1% | [13] 33.1% | [14] 33.6% | [16] 49.9%

N#Cc1c(Br)n(C2OC(CO)C(O)C2O)c2ncnc(N)c12 (centres undefined)
inactive: [1] 95.7% | [2] 60.3% | [3] 42.3% | [19] 115% | [4] 78.4% | [10] 35.2% | [11] 95.5% | [12] 75.3% | [13] 78.3% | [16] 39.5%
active: [17] -16.3% | [6] -33.7% | [7] 8.19% | [14] -35.1%
